# Measured values from the supplement of paper PMC3414501.
# Structures can show the parent of a compound that is named as a salt. A number with no mark means an inactive call.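 How the source made its calls: active = HIS4 sensitivity z-score above 5 vs DMSO controls; inactive = score 5 or below.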
# Test system: S. cerevisiae NKY1551 his4x/his4B, sporulating
# Test: HIS4 meiotic recombination assay sensitivity score (z-score vs DMSO controls); higher = stronger inhibition of sporulation/recombination, active = hit call of the paper
row,Structure (SMILES),HIS4 meiotic recombination assay sensitivity score
1,"CN(CCOc1ccc(CC2SC(=O)NC2=O)cc1)c1ccccn1 (stereo not drawn) [Rosigltazone hydrochloride] (stock concentration (mM, diluted 1:100): 8.2)",2.69
2,"CCc1ccc(CCOc2ccc(CC3SC(=O)NC3=O)cc2)nc1 (stereo not drawn) [Pioglitazone hydrochloride] (stock concentration (mM, diluted 1:100): 9.1)",0.36
3,"CC12CC3CC(C)(C1)CC(N)(C3)C2 [Memantine hydrochloride] (stock concentration (mM, diluted 1:100): 8.3)",1.61
4,"O=C1N[C@H](C(=O)O)CS1 [Procysteine] (stock concentration (mM, diluted 1:100): 10)",-0.93
5,"CC(C)Oc1ccc2c(=O)c(-c3ccccc3)coc2c1 [Ipriflavone] (stock concentration (mM, diluted 1:100): 10)",-1.16
6,"COc1cccc2c1C(=O)c1c(O)c3c(c(O)c1C2=O)C[C@@](O)(C(=O)CO)C[C@@H]3O[C@H]1C[C@H](N)[C@@H](O)[C@H](C)O1 [Epirubicin hydrochloride] (stock concentration (mM, diluted 1:100): 9.4)",-1.39
7,"N#Cc1ccc(C(c2ccc(C#N)cc2)n2cncn2)cc1 [Letrozol] (stock concentration (mM, diluted 1:100): 10)",-0.01
8,"O=C(NCCN1CCOCC1)c1ccc(Cl)cc1 [Moclobemide] (stock concentration (mM, diluted 1:100): 10)",-1.83
